Records with an inconclusive call do not appear. Active and inactive are the calls of the source. Rule for the calls: active = hit-call score of the fitted dose curve at least 0.9, where 1 is the maximum; inconclusive = response in the unintended direction; inactive = score below 0.9.

A short description of this experiment: CCTE_Shafer_MEA_acute_LDH: CCTE's Lactate Dehydrogenase Assay for Cytotoxicity in the Neural Acute Assay, Shafer Lab (AID 2284086).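 Note: active means LDH release rises above DMSO vehicle level.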 On the procedure:
CCTE_Shafer_MEA_acute assay is conducted using Axion Biosystems 48 well microelectrode array (MEA) plates and Maestro recording system. Each well of the MEA plate contains a grid of 16 microelectrodes embedded in the culture surface. Electrically active cells, such as neurons, can be cultured over the electrodes, and electrical activity in these cells can be recorded extracellularly. The spontaneous firing of neurons is captured from each electrode on a microsecond timescale providing both temporally and spatially precise data. […] The CCTE_Shafer_MEA_acute assay uses primary cultures of rat cortical neurons. As these cultures mature over time, neural networks develop functional activity and form cohesive networks in which electrical activity can be highly coordinated. Baseline 40-minute recordings are made on days post-plating 13 or 15, followed by a secondary 40-minute recording after chemical exposure.CCTE_Shafer_MEA_acute_LDH is a component of the CCTE_Shafer_MEA_acute assay. It measures the lactate dehydrogenase enzyme activity using spectrophotometry.Data from the assay component CCTE_Shafer_MEA_acute_LDH was analyzed into 1 assay endpoint. This assay endpoint, CCTE_Shafer_MEA_acute_LDH, was analyzed in the positive analysis fitting direction relative to DMSO as the negative control and baseline of activity. Using a type of viability reporter, gain-of-signal activity can be used to understand cell viability.
Immediately following the 40 min recording in the presence of compounds, 50 uL of media was removed from each well and transferred to a sterile 96-well plate. This was used to determine LDH released from cells during compound exposure using a kit from Promega where absorbance was determined in a Molecular Devices VersaMax plate reader at 490 nm.
Turning to `COc1cc(CNC(=O)CCCC/C=C/C(C)C)ccc1O`, the compound was classed as inactive. Regarding `CC[N+](CC)(CC(=O)Nc1c(C)cccc1C)Cc1ccccc1` (tested in a mixture with another compound), the result was inactive. With `COc1ccc(C(=O)c2ccccc2O)c(O)c1` the entry was “inactive”; with `Cc1c(C(N)=O)cc([N+](=O)[O-])cc1[N+](=O)[O-]`, “inactive”; with `CC1(C)S[C@@H]2[C@H](NC(=O)[C@H](N)c3ccc(O)cc3)C(=O)N2[C@H]1C(=O)O`, “inactive”. The same measure for `CC(C)C1OCCN1CCOC(=O)NCCCCCCNC(=O)OCCN1CCOC1C(C)C` (stereo not given): “inactive”; for `CC1(C)S[C@@H]2[C@H](NC(=O)[C@H](N)c3ccccc3)C(=O)N2[C@H]1C(=O)O`: “inactive”. With `C1CN(CCOCCN2CCOCC2)CCO1` the entry was “inactive”; with `CN(C)C(=O)C(CCN1CCC(O)(c2ccc(Cl)cc2)CC1)(c1ccccc1)c1ccccc1`, “inactive”; with `CCC[Si](OC(C)=O)(OC(C)=O)OC(C)=O`, “inactive”.

As for `O=[N+]([O-])c1cc(S(=O)(=O)Nc2ccccc2)ccc1Nc1ccccc1`, the compound was classed as inactive. With `CN(C)Cc1cc(C(C)(C)C)c(O)c(C(C)(C)C)c1` the entry was “inactive”. The same measure for `CNCCC(Oc1ccc(C(F)(F)F)cc1)c1ccccc1` (stereo not given): “inactive”; for `NC(N)=Nc1nc(CSCCC(N)=NS(N)(=O)=O)cs1`: “inactive”. As for `CN(C)CCC(c1ccc(Cl)cc1)c1ccccn1` (stereo not given), the call was inactive.

(Values after PubChem BioAssay (EPA / NIEHS).)
